Bioassay records (PubChem)
VP16 counter = VP16 counterscreen qHTS for inhibitors of ROR gamma transcriptional activity; Drosophila S2 Gal4-VP16 UAS-luciferase, luminescence, 20 h; Potency, µM (titrated, usually from 53.6 µM), most hits filed as inhibitors; hit rate 3.5% among 310,000; AID 2546, 2010;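 note: Gal4-VP16 expression switched on by copper sulfate through the metallothionein promoter; nearly all actives have a fitted effect of over 50% in size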
KB-V1 cytotox = qHTS assay for MDR1-selective chemotherapeutics: Primary screen using the drug-selected MDR subline cells KB-V1; Potency, µM (doses to about 46.1 µM), most hits filed as cytotoxic; hit rate 3.4% among 400,000; AID 1347076, 2019; KB-V1 MDR cells viability, CellTiter-Glo, 72 h; note: nearly all actives have a fitted effect of over 60% in size
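Cytotoxicity via CellTiter-Glo luminescence after 72 h compound exposure at 37 degrees C. Cells: drug-selected KB-V1 line, DMEM phenol-red free plus 10% FBS. Compounds tested at multiple concentrations; normalized data fitted to concentration-effect curves.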
RORgamma inh = qHTS for inhibitors of ROR gamma transcriptional activity; Drosophila S2 Gal4-RORgamma UAS-luciferase reporter, 20 h; Potency, µM (doses to about 53.6 µM), usual class: inhibitors; hit rate 5.4% among 310,000; AID 2551, 2010; note: nearly all actives have a fitted effect of over 60% in size
Target sequence (P51450 whole entry, looked up, the tested form may be a part): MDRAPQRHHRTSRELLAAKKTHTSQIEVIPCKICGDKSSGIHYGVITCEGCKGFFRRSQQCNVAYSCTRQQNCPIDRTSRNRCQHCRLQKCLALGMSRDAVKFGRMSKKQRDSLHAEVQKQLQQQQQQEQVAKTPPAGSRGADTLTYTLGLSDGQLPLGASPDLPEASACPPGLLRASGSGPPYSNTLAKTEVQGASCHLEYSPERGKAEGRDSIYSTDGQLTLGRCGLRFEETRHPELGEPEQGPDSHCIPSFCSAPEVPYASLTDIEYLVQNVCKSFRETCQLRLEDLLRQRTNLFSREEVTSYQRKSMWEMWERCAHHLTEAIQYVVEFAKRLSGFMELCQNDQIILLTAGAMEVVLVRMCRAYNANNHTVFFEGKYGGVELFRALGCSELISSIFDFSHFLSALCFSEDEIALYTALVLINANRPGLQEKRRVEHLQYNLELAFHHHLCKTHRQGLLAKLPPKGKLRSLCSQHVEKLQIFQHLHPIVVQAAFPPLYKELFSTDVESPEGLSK
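Luminescence from a UAS-regulated Photinus luciferase reporter in stably transfected Drosophila Schneider cells is measured; decreased signal marks ROR gamma inhibition. Fusion expression is induced by 700 uM copper sulfate for 20 hr.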
KB-3-1 cytotox = qHTS assay for MDR1-selective chemotherapeutics: Primary screen using the parental adenocarcinoma cell KB-3-1; KB-3-1 viability, CellTiter-Glo ATP luminescence, 72 h; Potency, µM (highest dose often 46.1 µM), hits mostly cytotoxic; hit rate 1.4% among 400,000; note: nearly all actives have a fitted effect of over 60% in size
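Cells are dispensed, compounds pinned in, plates held at 37 °C for 72 h, then CellTiter-Glo is added and luminescence read after 10 minutes. Cell line: parental KB-3-1 in phenol-red-free DMEM, 10% FBS.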
SW480 rereplic = A quantitative high throughput screen for small molecules that induce DNA re-replication in SW480 colon adenocarcinoma cells | Potency, µM (titrated, usually from 46.1 µM), usual class: activators | hit rate 1.8% among 340,000 | SW480 DNA re-replication, Hoechst DNA content imaging, 48 h; note: nearly all actives have a fitted effect of over 55% in size
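Compounds, transferred as 23 nL by pin tool, were incubated with cells for 48 hr; DNA content per nucleus was then quantified by Hoechst staining and fluorescence plate imaging.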
MCF10A rerep = A quantitative high throughput screen for small molecules that induce DNA re-replication in MCF 10a normal breast cells; MCF 10A DNA re-replication, Hoechst nuclear intensity, 48 h; Potency, µM (titrated, usually from 46.1 µM), most hits filed as activators; hit rate 2.9% among 350,000; note: nearly all actives have a fitted effect of over 50% in size
A number is an active result; . = inactive; ? = inconclusive; / = no result given; ! = a repeat was not active; [ ] = another dose, or the depositor's remark. Compounds with a hit are over-represented: about 10% of the library has one in this group of screens. Calls come from the whole dose curve; as a rule, active = well fitted curve in the direction sought with a large enough effect; inconclusive = small, poorly fitted or top-dose-only effect, or another doubt; inactive = no such curve, though single readings can be large; an effect the other way counts as inactive or inconclusive.

SMILES	VP16 counter	KB-V1 cytotox	RORgamma inh	KB-3-1 cytotox	SW480 rereplic	MCF10A rerep
N#Cc1cnc(SCCc2ccccc2)nc1N	/	?	.[0.365 µM]	.	.	9.2µM
COc1ccc(CN2CCN(S(=O)(=O)c3ccccc3)CC2)c(OC)c1	.	18µM!	.	.	.	.
CCCSc1nsc(NC(=O)CC)n1	.	.	.	.	.	.
O=C(c1ccc(N2CCN(S(=O)(=O)c3ccccc3)CC2)c([N+](=O)[O-])c1)N1CCOCC1	.	3.66µM	.[10 µM]	.	.	.
CCOC(=O)C1=C(COC(=O)/C=C/c2ccc(OC)cc2OC)NC(=O)NC1C (stereo not drawn)	/	6.5µM	/	.	.	.
CC(C)(C)N/N=C/c1cc(Cl)cc([N+](=O)[O-])c1O	.	?	.	?	.	.
CCOc1cc(/C=N/NC(=O)c2ccc(CN3CCOCC3)cc2)ccc1OCc1ccccc1	.	2.3µM	.[10 µM]	?	.	.
COc1ccc(NC(=O)N(C)[C@H]2C[C@H]3c4[nH]c5ccc(-c6ccc(OC)cc6)cc5c4CCN3C(=O)[C@H]2[C@H](C)O)cc1	/	.	/	?	/	/
COc1ccc(C2Nc3ccccc3C(=O)N2Cc2ccccc2)cc1COc1ccc([N+](=O)[O-])c(C)c1 (stereo not drawn)	/	.	/	.	/	/
Cc1ccc(CNC(=O)CCCCCn2c(=O)c3sccc3n(CC(=O)C(C)(C)C)c2=O)cc1	/	.	/	.	/	/
Cc1ccc(C(=O)Nc2nc(C)c(C(=O)Nc3ccc4c(c3)CCC4)s2)cc1	.	2.9µM	.	21µM	5.8µM	1µM
Nc1c(C(=O)OCC2CCCO2)c2nc3ccccc3nc2n1C1CCCC1 (stereo not drawn)	.	23µM	.	?	.	?
CCCn1c(N)c(C(=O)COC(=O)c2c(C)noc2C)c(=O)n(C)c1=O	.	.	.	.	.	.
CC1(C)Oc2c(ccc(O)c2CN2CCOCC2)C2=C1CCCC2	/	18µM	/	.	.	.
Cc1ccc(CNC(=O)Cn2cc(S(=O)(=O)Cc3cccc(Cl)c3)c3ccccc32)cc1	/	.	/	.	/	/
CCOC(=O)C1(S(=O)(=O)c2ccccc2)CCN(Cc2ccc(Cl)cc2)CC1	?	10µM	.	?	.	.
CC(=O)Nc1cc(-c2ccccc2)cn2c(-c3ccc(F)cc3)cnc12	/	.	/	.	/	/
CCCCCC(=O)/C=C/C=C\CCCCCCCC(=O)O	.	/	.	/	/	/
COc1ccc(C(=O)O/N=C(\N)c2ccc(OC)c(OC)c2)c(OC)c1	.	?	.	.	.	.
COc1ccc(-c2nc(C#N)c(N3CCCCCC3)o2)cc1OC	.	8.2µM	.	.	.	?
Cc1cc(N2CCOCC2)nc(NCc2ccccc2)n1	?	?	.	.	.	7.3µM
O=C(COc1ccccc1F)N1CCN(S(=O)(=O)/C=C/c2ccccc2)CC1	.	15µM	.	.	.	.
COc1ccc(CNC(=O)C2CC(c3ccc(OC)cc3)=NO2)cc1 (stereo not drawn)	.	.	.	.	.	6.51µM
Cc1cccc(-c2nc(NCCCN3CCOCC3)c3ccccc3n2)c1	.	.	.	?	.	?
Cc1ccc(-c2cc(C(=O)NNC(=O)c3csc(N4CCOCC4)n3)c3ccccc3n2)cc1	/	.	/	.	.	.
SMILES	VP16 counter	KB-V1 cytotox	RORgamma inh	KB-3-1 cytotox	SW480 rereplic	MCF10A rerep
CNC(=S)N/N=C(\C)c1ccc(Cl)c(Cl)c1	7.08µM	?	2.82µM	.	.	.
CC[n+]1c(/C=C(\C)Nc2ccccc2)sc2ccccc21	.	21µM	.[10 µM]	?	.	.
Cc1cc(C(=O)CN2C(=O)NC3(CCCCC3)C2=O)c(C)n1C	.	?	.	.	.[1.84 µM]	.
COc1ccc(NC(=O)CN(Cc2ccccc2)S(=O)(=O)c2ccc(C)cc2)cc1Cl	/	?	/	.	/	/
CN(C)c1ccc(/C=C/c2c3ccccc3cc[n+]2[O-])cc1	/	.	/	.	/	/
CCO[C@H]1OC(C(=O)NCc2ccccc2)=C[C@@H](c2ccc(Br)cc2)[C@@H]1CCCO	.	?	?	.	.	.
S=C(NN=C(c1ccccc1)c1ccccn1)N(Cc1ccccn1)Cc1ccccn1	/	.	/	?	?	?
Cc1scc(C(=O)N/N=C/c2ccc(OC(C)C)cc2)c1C	.	.	.	.	.	.
c1ccc(-c2csc3ncnc(NCCCN4CCOCC4)c23)cc1	.	8.2µM	.	.	.	.
COc1ccc2nc(C)cc(NCc3cccc(C(F)(F)F)c3)c2c1	.	?	.	.	23µM	21µM
CCN1C(=S)N[C@@H](c2cccc(F)c2)C(C(=O)OC)=C1C	11µM	?	5µM	.	.	.
COc1ccc(NC(=O)C2CCCN(S(=O)(=O)c3ccc4c(c3)CCCC(=O)N4)C2)c(OC)c1 (stereo not drawn)	/	.	/	.	/	/
COc1ccccc1N(CC(=O)N/N=C(\C)c1cccc(Br)c1)S(C)(=O)=O	.	20.6µM	.	.	.	.
O=C(CN1C(=O)/C(=C\c2ccccc2Cl)Sc2ccccc21)NCCCN1CCOCC1	.	.	.	.	18.4µM	18.4µM
Cc1ccc(C)c(C(=O)Cn2ncc(Cl)c(Cl)c2=O)c1	?	?	?	?	?	4.61µM
CCCCCCCC(=O)N/N=C/c1ccc(Br)cc1	.	.	.	.	.	7.31µM
c1ccc2[nH]c(CSc3nnc(-c4ccncc4)o3)nc2c1	.	.	?	.	.[9.22 µM]	.
CC(C)C(c1nnnn1C1CCCC1)N1CCc2ccccc21 (stereo not drawn)	.	.	.	.	.	.
O=C(Cn1cc(S(=O)(=O)Cc2cccc(Cl)c2)c2ccccc21)NCCc1ccccc1	/	.	/	.	/	/
CNC(=S)Nc1cccc(C(C)=O)c1	.	.	.	.	.	.
NC(=O)C(C(=O)/C=C/c1ccc(Cl)cc1)=C1SCCS1	.	6.5µM	.	?	.	?
Cc1cc2occ(CC(=O)NC3=NCCS3)c2cc1C(C)C	13µM	?	.	.	.	?
CS(=O)(=O)c1ccc(Sc2nc3ccccc3[nH]2)c([N+](=O)[O-])c1	?	.	?	?	.	.[0.0737 µM]
COc1cccc(-c2nnc(Nc3nc4c(F)cccc4s3)o2)c1	3.5µM	.	?	.	.	16µM
Cc1cc(-n2c(C)cc(C(=O)COc3cc(F)ccc3[N+](=O)[O-])c2C)no1	/	.	/	.	13µM	?
CCCCOC(=O)c1ccc(NC(=O)CSC2=Nc3ccccc3C3CC=NN23)cc1 (stereo not drawn)	.	.	.	.	.	.
